In PubChem BioAssay (Tox21):
Records with an inconclusive call do not appear. Entries that show only a call come without a potency. Activity calls are given as the source filed them. Calls follow the shape of the dose curve; as a rule, active = well fitted cell-killing curve with a large enough effect in the repeat runs; inconclusive = weak or mixed curves, or effect the other way; inactive = no such curve, though single readings can be large or run the other way.
Potency is read from the fitted curve at half-maximal effect.

Assay: qHTS assay to identify small molecule antagonists of the peroxisome proliferator-activated receptor gamma (PPARg) signaling pathway - cell viability counter screen (AID 743194); also: nearly all actives have a fitted effect of over 55% in size
Settings: PPARg-bla HEK293H viability, CellTiter-Glo luminescence, 17 h; Potency: co-treated with 50 nM rosiglitazone unless noted; series mostly up to 62.6 µM
From the text: U.S. Tox21 Program National Center for Advancing Translational Sciences [NCATS] NIH Chemical Genomics Center [NCGC] U.S. Environmental Protection Agency [EPA] National Institutes of Environmental Health Sciences [NIEHS] National Toxicology Program [NTP] U.S. Food and Drug Administration [FDA] Tox21 Assay Overview: The peroxisome proliferator-activated receptors (PPARs) are lipid-activated transcription factors of the nuclear receptor superfamily with three distinct subtypes namely PPAR alpha, PPAR delta (also called PPAR beta) and PPAR gamma (PPARg). All these subtypes heterodimerize with Retinoid X receptor (RXR) and these heterodimers regulate transcription of various genes. PPAR-gamma receptor (glitazone receptor) is involved in the regulation of glucose and lipid metabolism. To identify the compounds that activate PPAR-gamma signaling, GeneBLAzer PPAR gamma UAS-bla HEK293H cell line (Invitrogen, Carlsbad, CA, USA) containing a beta-lactamase reporter gene under the control of an Upstream Activator Sequence (UAS) was used to screen the Tox21 compound library. The cytotoxicity of the Tox21 compound library against the PPARg-bla cell line was tested in parallel by measuring the cell viability using CellTiter-Glo assay in the same wells.
Tox21 Assay Protocol Summary: PPARg-bla cells were dispensed at 3000 cells/5uL/well in 1536-well black wall/clear bottom plates using a Multidrop Combi (Thermo Fisher Scientific, Waltham, MA) dispenser. After the assay plates were incubated at 37 C and 5% CO2 for 5 h, 23 nL of compounds dissolved in DMSO, positive controls or DMSO only was transferred to the assay plate by a Pintool station (Kalypsys, San Diego, CA), followed by addition of 1ul Rosiglitazone (50 nM, final concentration in the wells). The assay plates were incubated at 37 C for 17 h, and then 1 uL of LiveBLAzerTM B/G FRET substrate was added using a Bioraptr Flying Reagent Dispenser (FRD) workstation (Beckman Coulter, Indianapolis, IN, USA). The assay plates were incubated at room temperature for 1 h and fluorescence intensity was measured by an Envision plate reader (PerkinElmer, Shelton, CT). For cell viability readout that measures cytotoxicity, 4 ul/well of CellTiter-Glo reagent was added into the assay plates using a Flying Reagent Dispenser. After 30 min incubation at room temperature, the luminescence intensity in the plates was measured using a ViewLux plate reader (PerkinElmer).
With CCn1cc[n+](C)c1 (tested in a mixture with another compound) the Potency was “inactive”.
For c1ccc(N=NNc2ccccc2)cc1, the Potency was “inactive”.
In the case of c1ccc2nc(N3CCNCC3)ccc2c1, the Potency is reported as “inactive”.
For O=C1C(Cl)=C(Cl)C(=O)C(Cl)=C1Cl, the Potency was 6.92 µM (active).
For C=Cc1cccc(CCl)c1, the Potency was “inactive”.
With C=C(C)C(=O)[O][Sn]([CH2]CCC)([CH2]CCC)[CH2]CCC the Potency was 0.549 µM (active).
In the case of O=c1c2ccccc2c(=O)c2c1cc(Cl)c1[nH]c3c([nH]c12)c(Cl)cc1c(=O)c2ccccc2c(=O)c13, the Potency is reported as “inactive”.
In the case of CCOP(=O)(OCC)Oc1cc(C)nc(C(C)C)n1, the Potency is reported as “inactive”.
For CCOP(=S)(OCC)Oc1cc(C)nc(N(CC)CC)n1, the Potency was “inactive”.
For CCCCn1cc[n+](C)c1 (tested in a mixture with another compound), the Potency was “inactive”.
With ClC1=C(Cl)[C@]2(Cl)[C@@H]3[C@H]4C[C@H]([C@@H]5O[C@H]45)[C@@H]3[C@@]1(Cl)C2(Cl)Cl the Potency was “inactive”.
In the case of C[N+]1(C)[C@@H]2CC[C@H]1CC(OC(=O)C(CO)c1ccccc1)C2 (stereo not given in full), the Potency is reported as “inactive”.
In the case of CCCCCCCc1ccc(O)cc1, the Potency is reported as “inactive”.
With Cc1ccc2cc3c(ccc4ccccc43)c3c2c1CC3 the Potency was “inactive”.
In the case of C=CCBr, the Potency is reported as “inactive”.
With CCN(CC)C(=O)N[C@@H]1C=C2c3cccc4[nH]cc(c34)C[C@@H]2N(C)C1 the Potency was “inactive”.
With CN(C)CCc1c[nH]c2ccccc12 the Potency was “inactive”.
For CSC(C)(C)/C=N/O, the Potency was “inactive”.
In the case of O.O.O.O=C([O-])[C@H]([O-])[C@@H]([O-])C(=O)[O-].O=C([O-])[C@H]([O-])[C@@H]([O-])C(=O)[O-].[K+].[K+].[Sb+3].[Sb+3], the Potency is reported as “inactive”.
In the case of CC(=O)[O][Sn]([c]1ccccc1)([c]1ccccc1)[c]1ccccc1, the Potency is reported as 0.138 µM (active).
With CCN(CC)C(=S)S the Potency was “inactive”.
With CCOP(=O)(Sc1ccccc1)Sc1ccccc1 the Potency was “inactive”.
With N#Cc1sc2c(=O)c3ccccc3c(=O)c=2sc1C#N the Potency was 19.5 µM (active).
For Clc1ccc(C2(Cn3cncn3)OCCO2)c(Cl)c1, the Potency was “inactive”.
For CCCCCCC[CH2][Sn]([Cl])([Cl])[CH2]CCCCCCC, the Potency was 48.9 µM (active).
For O=C(Nc1ccc(F)cc1F)c1cccnc1Oc1cccc(C(F)(F)F)c1, the Potency was “inactive”.
In the case of CCC(C)Br (stereo not given), the Potency is reported as “inactive”.
In the case of CC(O)C(=O)[O][Hg][c]1ccccc1 (stereo not given), the Potency is reported as 0.436 µM (active).
In the case of CN/C(=N\[N+](=O)[O-])NCc1cnc(Cl)s1, the Potency is reported as “inactive”.
In the case of O=[N+]([O-])[O-].[Tl+], the Potency is reported as “inactive”.
In the case of OCC(Br)CBr (stereo not given), the Potency is reported as “inactive”.
With CCCCN(CCCC)C(=S)[S-].CCCCN(CCCC)C(=S)[S-].[Ni+2] the Potency was “inactive”.
In the case of CCCC[N+]1(C)CCCC1 (tested in a mixture with another compound), the Potency is reported as “inactive”.
In the case of COC(=O)c1cc(Oc2ccc(Cl)cc2Cl)ccc1[N+](=O)[O-], the Potency is reported as “inactive”.
In the case of N#Cc1c[nH]cc1-c1cccc2c1OC(F)(F)O2, the Potency is reported as “inactive”.
In the case of ClC1=C(Cl)[C@]2(Cl)[C@H]3[C@H]([C@@H]4C=C[C@H]3C4)[C@@]1(Cl)C2(Cl)Cl, the Potency is reported as 49 µM (active).
In the case of CC(=O)O.CC(=O)O.CC(=O)O.CC(=O)O.CC(=O)O.CC(=O)O.CC(=O)O.O.O.[Cr].[Cr].[Cr], the Potency is reported as “inactive”.
With Cc1cc2c3c(c1)C(c1ccccc1)=N[C@@H](NC(=O)c1ccncc1)C(=O)N3CC2 the Potency was “inactive”.
With Nc1ccccc1-c1ccccc1 the Potency was “inactive”.
In the case of CC1=C2C[C@H]3[C@@H](CC=C4C[C@@H](O)CC[C@@]43C)[C@@H]2CC[C@]12O[C@@H]1C[C@H](C)CN[C@H]1[C@H]2C, the Potency is reported as “inactive”.
